Out of some 360,000 compounds screened, about 3,100 (0.86%) were called active. The sample as a whole holds a higher share of actives than the screen did. Values without a mark were called inactive.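 The calls were made as follows: active = inhibition or corrected inhibition above about 18%, plus a signal ratio from 0.5 to 1.5 (limit read from the data, passing the limit was not always enough); inactive = the rest.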
target: Neuropilin-1 (Homo sapiens) (UniProt O14786); assay: modulators of CendR peptide binding to NRP-1, primary screen, biochemical, fluorescence polarization, uHTS (AID 602438); details: FAM-RPARPAR peptide binding to NRP-1, fluorescence polarization; at 25 µM; hits give high values
Sequence (O14786 whole entry, looked up): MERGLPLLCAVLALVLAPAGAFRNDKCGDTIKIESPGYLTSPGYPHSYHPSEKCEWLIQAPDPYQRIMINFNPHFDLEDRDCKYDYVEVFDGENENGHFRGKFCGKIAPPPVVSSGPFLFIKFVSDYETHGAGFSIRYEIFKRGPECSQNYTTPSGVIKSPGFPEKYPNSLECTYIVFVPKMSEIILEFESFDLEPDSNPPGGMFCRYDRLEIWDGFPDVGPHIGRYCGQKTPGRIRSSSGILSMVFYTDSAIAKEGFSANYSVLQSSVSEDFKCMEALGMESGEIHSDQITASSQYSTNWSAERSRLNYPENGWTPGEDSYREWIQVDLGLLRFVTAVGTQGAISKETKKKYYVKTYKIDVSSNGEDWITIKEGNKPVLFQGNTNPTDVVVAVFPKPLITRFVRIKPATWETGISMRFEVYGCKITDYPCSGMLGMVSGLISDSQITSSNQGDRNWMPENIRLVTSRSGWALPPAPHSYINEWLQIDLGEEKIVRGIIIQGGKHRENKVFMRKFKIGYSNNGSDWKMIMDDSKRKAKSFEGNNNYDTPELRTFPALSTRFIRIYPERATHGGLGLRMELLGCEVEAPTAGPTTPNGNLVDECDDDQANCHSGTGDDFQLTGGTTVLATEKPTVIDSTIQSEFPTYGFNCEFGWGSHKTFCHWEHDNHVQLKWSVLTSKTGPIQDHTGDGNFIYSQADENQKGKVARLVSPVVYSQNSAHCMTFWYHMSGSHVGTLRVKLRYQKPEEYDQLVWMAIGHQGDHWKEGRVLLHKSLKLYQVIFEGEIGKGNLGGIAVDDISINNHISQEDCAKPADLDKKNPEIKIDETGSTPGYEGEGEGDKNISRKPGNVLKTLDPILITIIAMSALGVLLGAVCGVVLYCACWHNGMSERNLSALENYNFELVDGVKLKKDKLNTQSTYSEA

Compared with `CSCC[C@H](NC(=O)CCCn1nnc2ccccc2c1=O)C(=O)O`, `Cc1ccc2c(c1)N(CCCC(=O)NCc1cccnc1)C(=O)CO2` is higher in inhibition: -1.8% for the first, 12.9% for the second.

Going from `CC(=O)N1CCC(C(=O)OCc2ccc(Cl)cc2)(c2ccccc2)CC1` to `O=C1c2ccccc2C(O)N1Cc1ccccc1` (centres undefined), the inhibition rises from -3% to -0.3%.

`COC(=O)Cc1ccc(OCC(=O)Nc2ccc(OC(F)(F)F)cc2)cc1` and `CC(C)Oc1ccc(CC(=O)NNC(=S)Nc2ccc(Br)cc2)cc1` are the same in inhibition: 1.7% for the first, 1.7% for the second.

First: CCOc1ncccc1C(=O)Nc1ccc(S(=O)(=O)Nc2nc(C)cc(C)n2)cc1
Second: Cc1cc(C(=O)Nc2ccc(C)c(S(=O)(=O)N3CCOCC3)c2)c2ccccc2n1
The inhibition of the first is higher: -0.6% for the first, -3.5% for the second.

Compared with `CCCCN1CCNC1=S`, `CCc1cc(=O)oc2c(C)c(OCC(=O)NCCN3CCOCC3)ccc12` is higher in inhibition: -6.7% for the first, 10.3% for the second.

First: CC(NC(=O)c1cc2cc(Cl)ccc2oc1=N)c1ccccc1 (centres undefined)
Second: Cc1ccccc1NC(=O)CSc1ccc2nnc(-c3ccccn3)n2n1
The inhibition of the first is lower: -11% for the first, 8.8% for the second.

Going from `CC(NCc1nc2ccccc2n1C)C12CC3CC(CC(C3)C1)C2` (centres undefined) to `CCCN1C2CCCC1CC(NC(=O)NC13CC4CC(CC(C4)C1)C3)C2` (centres undefined), the inhibition rises from -3.5% to 5.4%.

Going from `Cc1cc(=O)oc2c(C)c(OCC(=O)NCCc3ccc(S(N)(=O)=O)cc3)ccc12` to `Cc1ccc(C(=O)COC(=O)c2cccc(N3C(=O)c4c(C)nc5ccccc5c4C3=O)c2)cc1C`, the inhibition rises from -18.3% to -9.4%.

First: Cc1ccc(S(=O)(=O)N2CCN(S(=O)(=O)N3CCOCC3)CC2)cc1
Second: CC1CC(C)CN(S(=O)(=O)c2ccc(C(=O)NN3CCOCC3)cc2)C1 (centres undefined)
The inhibition of the first is higher: 0% for the first, -2.9% for the second.

First: Cc1c(CC(=O)N2CCN(C(=O)C3COc4ccccc4O3)CC2)c(=O)oc2c(O)c(O)ccc12 (centres undefined)
Second: COC(=O)[C@@]1(Cc2ccc(F)cc2)[C@H]2c3cc(C(=O)N4CCCC4)n(C[C@H](O)CO)c3C[C@H]2CN1C(=O)c1ccccc1
The inhibition of the first is lower: -49.5% for the first, -11.6% for the second.

Compared with `Cc1cc(Cl)ccc1C(=O)C1CCCN(C(=O)c2nonc2C)C1` (centres undefined), `Nn1c(SCC(=O)NC(=O)NC2CCCC2)nnc1-c1ccccc1F` is higher in inhibition: -2.6% for the first, -0.3% for the second.

Compared with `CCCC(=O)NC(Nc1ccccc1OC)C(Cl)(Cl)Cl` (centres undefined), `COc1ccc(Cn2c(=O)sc3ccccc32)cc1OC` is lower in inhibition: -6.4% for the first, -6.5% for the second.

First: NNC(=O)C1CCCn2c1nc1sc3c(c1c2=O)CCCC3 (centres undefined)
Second: C=C(C)CSc1nc(N)c2c3c(sc2n1)CCC3
The inhibition of the first is higher: 1.2% for the first, -0.3% for the second.

Compared with `O=C(C/C(=N\NC(=O)c1ccccc1Br)C(F)(F)F)c1cccs1`, `O=C(CS(=O)(=O)c1ccc(C(F)(F)F)cn1)NNC(=O)c1ccccc1` is lower in inhibition: 0% for the first, -6.4% for the second.

Compared with `CN(C)C(CNC(=O)c1cc(Br)c(Br)s1)c1ccco1` (centres undefined), `Cc1ccc(O)c(NC(=O)c2cc(-c3ccco3)on2)c1` is lower in inhibition: -4.5% for the first, -12.1% for the second.

First: CCC(=O)c1ccc(OC(=O)/C=C/c2cc(OC)c(OC)c(OC)c2)cc1
Second: COc1cc(/C=C/C2=CC(C)(C)NC(=S)N2)cc(OC)c1OC
The inhibition of the first is lower: 2.2% for the first, 3.9% for the second.

First: Cc1cccc(C)c1NC(=O)C(c1cccc(F)c1)N1CCN(C)CC1 (centres undefined)
Second: COc1cccc(OC)c1C(=O)N1CCN(Cc2cccnc2)CC1
The inhibition of the first is lower: 1.1% for the first, 1.8% for the second.

Compared with `CCOc1ccc(/C(O)=C2/C(=O)C(=O)N(Cc3cccnc3)C2c2ccc(N(C)C)cc2)c(C)c1` (centres undefined), `Cc1cccc(C(=O)Nc2ccccc2C(=O)NCc2cccnc2)c1` is lower in inhibition: 6.1% for the first, 3.7% for the second.

Going from `Cc1ccc(CN2CCCOCCS2(=O)=O)cc1` to `CC(C)Oc1ccc(C(CC(=O)N2CCOCC2)C(C)C)cc1` (centres undefined), the inhibition rises from 4% to 9%.

Compared with `O=C(Oc1ccc([N+](=O)[O-])cc1)c1ccc2ccccc2n1`, `Cc1ccc2cccc([N+](=O)[O-])c2n1` is lower in inhibition: 6.3% for the first, -4.4% for the second.

First: CNc1nc(=O)n(C2CCCO2)cc1C (centres undefined)
Second: Nn1c(SCC(=O)NC2CCCC2)nnc1-c1ccccc1F
The inhibition of the first is lower: -12.3% for the first, 6.4% for the second.

Going from `CCCCCCNC(=O)O[C@]12C[C@@H](C(=O)OC)[C@@H](C(=O)OC)C[C@@]1(O)CN(S(=O)(=O)c1ccc(C)cc1)C2` to `CCNC(=O)N(CC)C[C@H]1N[C@@](CC)(C(=O)OC)[C@H]2C(=O)N(Cc3ccccc3)C(=O)[C@@H]12`, the inhibition falls from -8.7% to -9.5%.

First: COc1ccc(CCN=C2SCC(=O)N2C)cc1OC
Second: CCOC(=O)C1=C(c2ccccc2)NC(=O)NC1c1cc(OC)c(OC)cc1OC (centres undefined)
The inhibition of the first is higher: 0.9% for the first, -1.4% for the second.

Compared with `N#CCCN(CCC#N)c1nnc(-c2ccccc2)s1`, `Cc1scc(C(=O)NNC(=S)NCc2ccccc2)c1C` is higher in inhibition: 0.8% for the first, 6.1% for the second.

Going from `Cc1nn2cc(-c3ccc(Cl)cc3)cnc2c1Br` to `CCOc1cc(/C=N/NC(=O)c2ccncc2)cc(Br)c1O`, the inhibition falls from 4% to 2.3%.

Compared with `CC[C@@]1(C(=O)OC)N[C@H](CN(C)C(C)=O)[C@@H]2C(=O)N(C)C(=O)[C@@H]21`, `CCOC(=O)c1c(C)nn(-c2ncccc2NC(=O)CCC(=O)O)c1C` is higher in inhibition: -0.8% for the first, 21.7% for the second.

First: CC(C)(CNC(=O)c1cc(=O)[nH]c2ccccc12)N1CCOCC1
Second: Cc1ccccc1Cn1c(C)c(C(=O)NCc2cccc(C(F)(F)F)c2)sc1=O
The inhibition of the first is higher: 9.2% for the first, -0.6% for the second.

Going from `CCN(CC)C(=O)CSC(Nc1cccc(F)c1)=C(C#N)C#N` to `CC(C)(C)NC(=O)C(=O)NCc1ccncc1`, the inhibition rises from -180% to -1.7%.

First: O=C1C2C3C=CC(C3)C2C(=O)N1c1ccc(-c2nc3ccccc3c(=O)o2)cc1 (centres undefined)
Second: COC(=O)c1cccc(N(C(=O)CNC(=O)c2cccs2)C(C(=O)NCC2CCCO2)c2ccc(OC)c(OC)c2)c1 (centres undefined)
The inhibition of the first is lower: 0.6% for the first, 6.4% for the second.

Compared with `COc1ccc(CN2CCCC(N3CCc4ccccc4C3)C2)c(O)c1` (centres undefined), `COc1cc(C2c3cc4c(cc3C(O)C3COC(=O)C23)OCO4)cc(OC)c1OC` (centres undefined) is lower in inhibition: 5% for the first, -3.6% for the second.

`O=C(N/N=C/c1ccc(Br)o1)c1cncc(Br)c1` was tested, and the inhibition was 2.7%.

For `CCOC(=O)Cc1ncccc1C(=O)Nc1ccc(OC(F)(F)F)cc1`, the inhibition was 29.7% (active).
For `Cc1cc(=O)oc2c(C)c(OCC(=O)NCCN3CCOCC3)ccc12`, the inhibition was 25.8% (active).
`CC1CC(C)CN(c2ccc(S(=O)(=O)N3CCOCC3)cc2)C1` (centres undefined) was tested, and the inhibition was 22.3% (active).
With `Cn1c(NN)nc2sc3c(c2c1=O)CCC3` the inhibition was 17.4% (active).
With `COc1cc(/C=C/c2ccc(/C=C/c3cc(OC)c(OC)c(OC)c3)cc2)cc(OC)c1OC` the inhibition was 20.5% (active).
For `O=[N+]([O-])c1cc2ccccc2nc1-c1ccccc1`, the inhibition was 20.7% (active).
`COc1ccc(CCN=C2SCC(=O)N2Cc2ccccc2)cc1OC` was tested, and the inhibition was 32.3% (active).
With `CC(C)Oc1ccc(CCC(=O)NNC(=S)NCc2ccccc2)cc1` the inhibition was 37.4% (active).
`CCN(C[C@H]1N[C@@](CC)(C(=O)OC)[C@H]2C(=O)N(C)C(=O)[C@@H]12)C(=O)Nc1ccc(F)cc1` was tested, and the inhibition was 33.4% (active).
For `COc1ccc(NC(=O)c2cc(=O)[nH]c3ccccc23)cc1S(=O)(=O)N1CCOCC1`, the inhibition was 26.2% (active).
`COc1c(O)ccc2c1CN1CCc3cc4c(cc3C1C2)OCO4` (centres undefined) was tested, and the inhibition was 30% (active).
For `Cc1ccc(C(=O)N/N=C\c2cc(Br)c(Br)o2)cn1`, the inhibition was 28.3% (active).
For `Cc1nnc(SCC(=O)NC(=O)NC2CCCC2)n1N`, the inhibition was 30.1% (active).
